Common to all, as to test: NCI-60 one-dose screen, 48 h (100 = growth as untreated, 0 = no growth, -100 = all killed)
What all share (conditions): 10 µM unless noted

Test [1] deals with NCI-H23 lung.
Test [2] relates to NCI-H322M lung.
In test [3] the test system is HOP-62 NSCLC.
The subject of test [4] is NCI-H460 lung.
Test [5] concerns HOP-92 NSCLC.
For test [6], the system named is NCI-H522 lung.
In test [7] the test system is A549/ATCC NSCLC.
The subject of test [8] is 786-0 renal.
In test [9] the test system is COLO 205 colon.
The subject of test [10] is NCI-H226 lung.

Our source for the growth values is PubChem BioAssay (NCI).

Structures are written as SMILES. This is part of a sample that, as a whole, favours compounds with a hit. Of some 83,000 tested, about 20% had one in any assay.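 For each line, cells grew in 96-well plates with the test compound present at a single concentration for 48 hours.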 Unmarked numbers belong to inactive results. Calls of active or inactive are those of the source. The calls were made as follows: active = growth percent below 10; inactive = the rest.

Regarding `COc1ccc(NC(=O)c2sc3nc(C)c(C(C)=O)cc3c2N)cc1`, the growth in test [1] is 98.1%; in [2], 95.5%; in [3], 99.1%; in test [4] it was 96%; in test [5], 94.6%; in test [6], 75.2%. The growth in [7] is 84%; in [8], 91.4%; in [9] it was 103%.
In the case of `COc1ccc(-n2nc(C(=O)NCC(=O)O)nc2-c2ccccc2)cc1`, the growth in test [1] was 107%; in test [2] it was 98.1%; in test [3] it was 108%; in test [4], 116%; in test [5] it was 97.1%; in [6], 82.5%. Also, the growth in [7] was 97.8%; in [8], 102%; in test [9], 124%.
As to `C#CC[C@@H]1C[C@]2(C)[C@H]3CC[C@@H]4[C@H]5[C@H](C(=C)C)CC[C@]5(C(=O)O)CC[C@@]4(C)[C@]3(C)CC[C@H]2C(C)(C)[C@H]1O`, the growth is 47.9% in test [1]; 67.5% in test [2]; 59% in test [3]; 10.4% in [4]; -6.27% (active) in test [5]; 61.8% in test [6]. In addition, the growth in test [7] was 16.9%; in [8], -1.51% (active); in test [9] it was 83.2%.
On to `COc1cc(C2CC(c3ccc(Nc4nc(NCCO)nc(NCCO)n4)cc3)=NN2c2cc(Cl)cc(Cl)c2)cc(OC)c1OC` (centres undefined), for which the growth in test [10] is 106%; in [2] it was 11.9%; in test [3], 14.4%; in [4] it was -24.5% (active); in [5] it was 89.9%; in test [6] it was 25.1%. The growth in test [7] was 0.449% (active); in test [8], -17.5% (active); in test [9], 35%.
For `S=C(Nc1ccc(Cl)cc1)c1ccccn1`, the growth in test [1] is 83%; in [2] it was 97.2%; in test [3] it was 78.3%; in test [4], 101%; in test [5], 77.1%; in test [6], 73.7%. In addition, the growth in test [7] was 88.9%; in [8], 93.2%; in test [9], 110%.
In the case of `COc1ccc(/C=C(/C(=O)N2CCN(Cc3ccccc3)CC2)c2cc(OC)c(OC)c(OC)c2)cc1O`, the growth is 81% in test [1]; 91.2% in test [2]; 74.2% in test [3]; 58.4% in test [4]; 44.3% in test [5]; 44.8% in test [6]. The growth is 68% in test [7], 87.6% in test [8] and 110% in test [9].
Consider `CCOC(=O)/C(=C/c1c(-c2ccccc2)[nH]c2ccccc12)C(=O)c1ccc(Cl)cc1`, for which the growth in test [1] is 55%; in test [2], 78.6%; in test [3] it was 48%; in [4], 33.1%; in test [5], 13.5%; in test [6], 19.8%. The figures for the growth in test [7], in test [8] and in test [9] were 39.6%, 26.5% and 63.2%, respectively.
As for `Cc1cc(Nc2nc(SCc3ccc(C(=O)Nc4ccc(F)cc4N)cc3)nn3cccc23)n[nH]1`, the growth is 42.8% in [1]; 52.8% in test [2]; 23.4% in test [3]; 9.98% (active) in test [4]; 53.6% in test [5]; 30.8% in [7]. Also, the growth in test [8] was 44.1%; in test [9], -39.9% (active).
Regarding `COc1ccc([C@H]2[C@@H](F)C(=O)N2c2cc(OC)c(OC)c(OC)c2)cc1F`, the growth in test [10] is 59%; in [2], 46.4%; in test [3], 31.8%; in test [4], 7.06% (active); in test [5] it was 32.3%; in test [7] it was 15.3%. In addition, the growth in test [8] was 22.9%; in [9], -68% (active).
Take `C=C(C)[C@@H]1CCC=C2CC[C@]3(C)[C@H](CC[C@@H]4[C@@]5(C)CCCNC(C)(C)[C@@H]5CC[C@]43C)[C@H]21`: the growth is 104% in [10]; 33.7% in [2]; 77.8% in [3]; -24.6% (active) in test [4]; 79.2% in test [5]; 66.7% in [6]. Also, the values for the growth in test [7], in [8] and in test [9] were 13%, -5.34% (active) and -43.6% (active), respectively.
For the compound `Oc1ccc(CNNc2ccnc3c(O)cccc23)c2cccnc12`, the growth in test [10] is 86.7%; in test [2], 47.8%; in test [3], 25.2%; in test [4], 12.3%; in test [5], 54.3%; in test [6], 13%. Also, the growth in [7] was 26.5%; in test [8], 39%; in [9], 64.8%.
Take `CCOC(=O)c1c(C)nc2c(c1N)/C(=C/c1cccs1)C(=O)N2Cc1ccccc1`: the growth was 77.5% in test [10]; 91.9% in test [2]; 68.8% in [3]; 67.1% in test [4]; 60.4% in test [5]; 58.3% in [6]. The growth in test [7] is 77.9%; in test [8], 52.1%; in test [9] it was 61.3%.
Regarding `C#CCN(CCCOc1ccc(Cl)cc1Cl)CCCSC(=O)CCCCCN1/C(=C\C=C2/CCCC(/C=C/C3=[N+](CCCCCC(=O)[O-])c4ccccc4C3(C)C)=C2Cl)C(C)(C)c2ccccc21`, the growth in test [10] was -10.9% (active); in test [2] it was 83.7%; in test [3] it was 30.7%; in test [4], 11.8%; in [5], 13.7%; in test [6], -10.3% (active). Further, the growth in test [7] is 66%; in [8], 25.4%; in [9], 32.8%.
For the compound `CCOC(=O)NCCc1nc2c([nH]1)c(=O)n(C)c(=O)n2C`, the growth is 105% in test [10]; 103% in test [2]; 115% in test [3]; 106% in [4]; 93.5% in [5]; 92.5% in [6]. Further, the growth in test [7] was 104%; in [8], 102%; in test [9], 109%.
